Screens: PubChem, National Center for Advancing Translational Sciences (NCATS)
KinaseGlo FLuc: counter-screen: inhibitors of Kinase-Glo firefly luciferase | Potency, µM (top dose mostly 38.3 µM), for the others: at the highest dose activity change, negative = inhibition, most hits filed as inhibitors | Kinase-Glo luciferase, ATP luminescence, 8 min | AID 1379 | Q27757 | 200,000 compounds, 0.28% hits; note: nearly all actives have a fitted effect of over 60% in size
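Compounds were added to a substrate mix at pH 7.2 (50 mM imidazole, 10 uM ATP, within the enzyme's linear range), followed by Kinase-Glo detection reagent; luminescence was measured after 8 minutes at ambient temperature.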
Tau fibril ThT: inhibitors of human tau fibril formation, thioflavin T binding; Potency, µM (top dose mostly 57.4 µM), inactives show at the top dose activity, negative = inhibition, most hits filed as inhibitors; P10636; recombinant tau K18 P301L, heparin-induced fibrillization, ThT fluorescence; 270,000 compounds, 2.1% hits; note: nearly all actives have a fitted effect of over 55% in size
Target sequence (P10636 561-689 P618L limits assumed): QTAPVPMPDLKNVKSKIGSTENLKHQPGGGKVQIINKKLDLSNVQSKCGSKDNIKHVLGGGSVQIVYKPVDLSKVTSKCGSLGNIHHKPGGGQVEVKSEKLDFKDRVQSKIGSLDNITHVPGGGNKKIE
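Recombinant human tau K18 fragment […] carrying P301L, 15 uM unlabeled plus 0.24 uM Alexa 594-labeled, was fibrillized with 20 uM heparin in 100 mM sodium acetate pH 7 for 6 hr at 37 C; 30 uM ThT fluorescence read after 1 hr.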
NPSR antagonist: neuropeptide S receptor (human) antagonism, cAMP | CHO-NPSR cells, cAMP TR-FRET, antagonist mode | Potency, µM (top dose mostly 38.3 µM), for the others: top-dose activity change, negative = inhibition, hits mostly inhibitors | 220,000 compounds, 1% hits; note: nearly all actives have a fitted effect of over 50% in size
Target sequence (Q6W5P4 whole entry, looked up): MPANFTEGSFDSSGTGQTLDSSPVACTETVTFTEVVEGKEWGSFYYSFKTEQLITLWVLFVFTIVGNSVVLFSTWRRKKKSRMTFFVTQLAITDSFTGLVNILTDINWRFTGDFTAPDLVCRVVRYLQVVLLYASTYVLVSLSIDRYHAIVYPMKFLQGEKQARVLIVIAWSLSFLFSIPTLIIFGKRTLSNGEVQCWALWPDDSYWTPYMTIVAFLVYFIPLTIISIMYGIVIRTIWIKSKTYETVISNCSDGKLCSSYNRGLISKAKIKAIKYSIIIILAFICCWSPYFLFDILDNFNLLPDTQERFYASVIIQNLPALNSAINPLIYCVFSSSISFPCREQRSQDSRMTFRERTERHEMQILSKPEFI
Tau fluor cs: counter-screen for tau fibril formation inhibitors; tau K18 P301L (four-repeat tau fragment) Alexa594 fluorescence, heparin fibrillization; Potency, µM (doses to about 57.7 µM), for the others: at the highest dose activity change, negative = decrease; 280,000 compounds, 0.93% hits; AID 1463; note: nearly all actives have a fitted effect of over 55% in size
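Human K18 P301L tau (15 uM unlabeled plus 0.24 uM Alexa 594-labeled, final) in 100 mM sodium acetate pH 7 was mixed with compound and 20 uM heparin and incubated 6 hr at 37 C.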
Tau FP inhib: inhibitors of human tau fibril formation; P10636; K18 P301L tau heparin fibrillization, Alexa594 FP, 6 h; Potency, µM (titrated, usually from 57.7 µM), without a hit: top-dose activity, negative = inhibition, most hits filed as inhibitors; 280,000 compounds, 0.39% hits; AID 1468; note: nearly all actives have a fitted effect of over 55% in size
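Recombinant K18 P301L […], labeled with Alexa 594 at 0.24 uM over 15 uM unlabeled; heparin inducer 20 uM final; 37 C, 6 hr; FP endpoint.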
Starred values were filed as active, the others as inactive; ? = inconclusive; nt = no result shown; [ ] = dose if it differs, or a comment. A selection: hits, their analogues and other compounds. The true share with any hit is near 3.3%. Calls come from the whole dose curve; as a rule, active = well fitted curve in the direction sought with a large enough effect; inconclusive = small, poorly fitted or top-dose-only effect, or another doubt; inactive = no such curve, though single readings can be large; an effect the other way counts as inactive or inconclusive. % is set by controls: 0 for no effect and ±100 for the full control effect; potency is the fitted concentration of half-maximal effect.

SMILES	KinaseGlo FLuc	Tau fibril ThT	NPSR antagonist	Tau fluor cs	Tau FP inhib
O=c1c2ccccc2sn1-c1ccccc1	-20%	11µM*	?	-30%	?
Cc1cccc(Cn2c(C(=O)OC(C)C)cc3c2ccn3C)c1	2%	35µM*	-28%[46.1 µM]	?	?
Cc1cc2oc(C(=O)Nc3nc(-c4ccccc4)ns3)c(C)c2cc1Cl	nt	-13%	nt	-20%	?
O=C(Nc1ccc(O)cc1)/C(=C\C=C\c1ccccc1)NC(=O)c1ccccc1	nt	?	-42%	18µM*[quencher]	-6%
COc1ccc(-c2cc3c(nn2)-c2ccccc2C3=O)cc1	5µM*	?	-25%	-13%	14%
Cc1nnc(C)n1/N=C/c1cc(Br)ccc1O	-2%	-10%	-7%[46.1 µM]	-8%	-3%
COc1ccccc1Nc1nc(-c2c(C)nc3ncccn23)cs1	1%	?	41%	?	0%
Cc1c(Cl)cccc1-n1c(SCC(=O)NCc2ccccc2)nc2n[nH]c(C)c2c1=N	nt	2%	nt	-8%	0%
CCOc1ccc(-c2nc(SCC(=O)Nc3ccc4c(c3)OCO4)c(-c3ccc(F)cc3)[nH]2)cc1	nt	?	nt	?	2%
O=C(N/N=C/c1ccc2c(c1)OCO2)c1ccc2c(c1)OCCO2	-15%	?	-12%	-13%	2%
COc1ccc(-c2nc3sc(CCNC(=O)Cc4ccccc4)c(C)n3n2)cc1	nt	-7%	nt	-6%	-14%
Cc1ccc(OCCSc2nc3ccc(NC(=O)c4ccc(F)cc4)cc3s2)cc1	nt	-11%	nt	-1%	-11%
COCCCNC(=O)C1CCN(Cc2cc3ccccc3n2Cc2cccc(C)c2)CC1	nt	5%	nt	9%	2%
COc1ccc2c(c1)-c1c(ssc1=S)C(C)(C)N2	-6%	14µM*	-28%[46.1 µM]	16µM*[quencher]	-10%
CCCN(Cc1ccccc1)C(=S)Nc1ccc(OCC)cc1	5%	-10%	-18%	-17%	1%
CCN(CC)CCCNC(=O)CCCn1c(=O)[nH]c2ccc(Br)cc2c1=O	nt	-1%	nt	-10%	-7%
N/C(=N\OC(=O)c1ccc2ccccc2c1)c1ccncc1	-4%	-8%	-19%	-15%	-6%
Cc1ccc(C)c(Oc2cc(NC(=O)CCCn3nc(C)c([N+](=O)[O-])c3C)cc([N+](=O)[O-])c2)c1	4%	-4%	?	-2%	1%
COC(=O)c1ccccc1NC1=C/C(=N\S(=O)(=O)c2cccs2)c2ccccc2C1=O	?	?	-3%[46.1 µM]	?	-10%
Cc1cc(C)cc(OCCSc2nc3ccc(NC(=O)c4cccs4)cc3s2)c1	nt	7%	nt	?	7.1µM*
CN1/C(=C\C(=O)Nc2ccc(F)cc2)C(C)(C)c2ccccc21	nt	?	-25%[46.1 µM]	10µM*[quencher]	10%
CC(=O)O[C@@]1(C(C)=O)CCC2C3C=C(Cl)C4=CC(=O)CC[C@]4(C)C3CC[C@]21C (stereo partly drawn)	-3%	-12%	nt	-18%	-12%
Cc1ccsc1C1NC(=O)c2c(sc3c2CCCC3)N1 (stereo not drawn)	-8%	3.2µM*	3%[46.1 µM]	-28%	?
CCCCCCC(=O)Nc1nc(C)c(-c2csc(Nc3cc(Cl)ccc3C)n2)s1	0%	?	2%[46.1 µM]	?	11%
COc1ccc(-c2[nH]c(-c3ccc(O)cc3)nc2-c2ccccc2)cc1	nt	?	nt	22µM*[quencher]	7%
SMILES	KinaseGlo FLuc	Tau fibril ThT	NPSR antagonist	Tau fluor cs	Tau FP inhib
Nc1nc(Nc2ccccc2F)sc1C(=O)c1ccc(Cl)cc1	nt	25µM*	nt	16µM*[quencher]	-2%
CCOC(=O)CC(NS(=O)(=O)c1ccc2[nH]c3c(c2c1)CCCC3)c1ccccc1Cl (stereo not drawn)	nt	-11%	nt	?	20%
COc1ccc2c([N+](=O)[O-])c(Cl)[nH]c2c1	-1%	28µM*	15%	?	?
COc1ccc(NC(=S)NNc2ccc([N+](=O)[O-])cc2S(=O)(=O)Nc2ccc(C)cc2C)cc1	-14%	32µM*	-39%	14µM*[quencher]	-5%
Oc1cccc(/C=N/c2c(-c3ccco3)nc3ccccn23)c1	?	?	10µM*	?	?
CCOc1cc(/C=C2\SC(=O)N(CC(=O)Nc3ccccc3F)C2=O)cc([N+](=O)[O-])c1O	-3%	7.9µM*	?	?	5%
CCCCCCc1ccc(-c2ncc(N)cn2)cc1	3%	-20%	-10%[46.1 µM]	14µM*[quencher]	7%
COc1c(OC(C)=O)ccc(/C=C/c2ccc3cccc(OC)c3n2)c1[N+](=O)[O-]	6%	8.9µM*	1%	?	-1%
O=C(/C=C/c1ccc(-c2ccccc2[N+](=O)[O-])o1)c1ccccc1	1%	18µM*	-38%	?	5%
O=C(O)c1c(Cl)c(Cl)c(Cl)c(Cl)c1-c1c2cc(I)c(=O)c(I)c-2oc2c(I)c(O)c(I)cc12	13µM*	3.2µM*	nt	1.6µM*[fluorescent]	-130%
c1ccc(-c2csc(Nc3ccc4c(c3)OCCO4)n2)cc1	-12%	13µM*	-4%[46.1 µM]	14µM*[quencher]	-6%
C=CCn1c(-c2cc3cccc(OC)c3o2)n[nH]c1=S	1%	?	-14%	-6%	-5%
O=C(Cc1cccs1)Nc1cccc(-c2nc3cc4ccccc4cc3[nH]2)c1	?	?	-50%	14µM*[quencher]	28µM*
O=C(O)c1ccc(N/N=C/c2ccc(-c3cc(Cl)ccc3Cl)o2)cc1	nt	nt	-12%	10%[0.0958 µM]	-1%[0.0958 µM]
Oc1ccc(Nc2nc(-c3ccc(O)cc3)cs2)cc1	-1%	6.3µM*	?	14µM*[quencher]	2%
O=c1c(-c2c(O)cc(O)c3c(=O)cc(-c4ccc(O)cc4)oc23)c(-c2ccc(O)cc2)oc2cc(O)cc(O)c12	nt	16µM*	-25%	?	?
CC(=O)NNc1nc(-c2ccccc2)cs1	-4%	18µM*	0%	?	?
CCOc1ccc(CCNC(=O)C2CCN(c3ncnc4c3nc3n4CCCCC3)CC2)cc1	nt	-7%	nt	0%	-1%
CN(C)S(=O)(=O)c1ccc(C(=O)NCCSc2c(-c3ccc(Cl)cc3)[nH]c3ccccc23)cc1	nt	-12%	nt	14µM*[quencher]	-15%
Cc1ccc(Cl)cc1NC(=O)CSC1=Nc2ccccc2C2=NC(Cc3ccccc3)C(=O)N12 (stereo not drawn)	nt	-11%	nt	-21%	-2%
O=C1N=c2ccccc2=C1c1sc(=S)n(CC2CCCO2)c1O (stereo not drawn)	-7%	-12%	-4%[46.1 µM]	?	13%
CCN(CC)C(=O)c1ccc(Nc2nnc(-c3ccc(C)c(S(=O)(=O)NC)c3)c3ccccc23)cc1	nt	2%	nt	-13%	-10%
Cc1cc(-c2ccc(N=Nc3ccc4c(S(=O)(=O)O)cc(S(=O)(=O)O)c(N)c4c3O)c(C)c2)ccc1N=Nc1ccc2c(S(=O)(=O)O)cc(S(=O)(=O)O)c(N)c2c1O	10µM*	1.4µM*	nt	0.79µM*[quencher]	3.2µM*
Cc1[nH]c2ccccc2c1CCNC(=O)c1ccc2c(c1[N+](=O)[O-])C(=O)c1ccccc1C2=O	-2%	?	-20%[46.1 µM]	8.9µM*[quencher]	1%
CCN1C(=O)/C(=C/C2=Cc3ccccc3OC2C)SC1=S (stereo not drawn)	nt	13µM*	1%	?	1%
Cc1ccc(-c2cc3nc(-c4ccccc4)cc(C(F)(F)F)n3n2)cc1	nt	-7%	nt	-12%	-10%
